NR3A LBD binder: modulates the human NR3A ligand-binding domain | NR3A LBD differential scanning fluorimetry, Tm shift; 0% = protein alone, 100% = glycine-bound protein | Tm shift relative to glycine control, % at 25 µM | 340,000 compounds, 2.5% hits;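 active = melting temperature shift of at least 10% of the positive control shift, at one fixed dose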
ADAM10 inh: inhibits human ADAM10 | inhibition, % at 7 µM | O14672 | recombinant ADAM10, EDANS/DABCYL FRET peptide cleavage, 3 h | 370,000 compounds, 0.62% hits;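 active = inhibition above a per-campaign cutoff equal to the mean of compounds falling between control-based bounds plus 3 SD, cut at about 20% in these data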;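 note: 0% = DMSO wells while the 100% control is not disclosed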
FAS-TE inh: FAS thioesterase (human) inhibition; P49327; recombinant FAS-TE, OMFH fluorogenic substrate, fluorescence endpoint; inhibition, % at 15 µM; 360,000 compounds, 0.67% hits;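 active = compounds whose normalised, plate-corrected inhibition of enzyme fluorescence in the single-dose primary screen is 50% or more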;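 note: 0% = DMSO with enzyme and 100% = substrate without enzyme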
HGIII-sPLA2 inh: Inhibits HGIII-sPLA2 liposome hydrolysis, primary screen. AID 743126. Q9NZ20. inhibition, % at 12.2 µM. 370,000 compounds, 0.56% hits. QFRET BODIPY PC-A2 liposome hydrolysis, fluorescence;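 active = inhibition above mean plus 3 SD of compounds lying within the high and low control bounds, cut at about 19% in these data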;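 note: 0% = median of test compound wells and 100% = no enzyme DMSO wells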
ADAM17 inh: inhibitors of human ADAM17. 370,000 compounds, 0.83% hits. inhibition, % at 6.95 µM. P78536. recombinant ADAM17, EDANS/DABCYL FRET peptide cleavage;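 active = inhibition above the mean of compounds lying between control limits plus 3 SD, set per campaign, cut at about 8.5% in these data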;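 note: 0% = DMSO-only wells as the low control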
Target sequence (P78536 215-824 limits assumed): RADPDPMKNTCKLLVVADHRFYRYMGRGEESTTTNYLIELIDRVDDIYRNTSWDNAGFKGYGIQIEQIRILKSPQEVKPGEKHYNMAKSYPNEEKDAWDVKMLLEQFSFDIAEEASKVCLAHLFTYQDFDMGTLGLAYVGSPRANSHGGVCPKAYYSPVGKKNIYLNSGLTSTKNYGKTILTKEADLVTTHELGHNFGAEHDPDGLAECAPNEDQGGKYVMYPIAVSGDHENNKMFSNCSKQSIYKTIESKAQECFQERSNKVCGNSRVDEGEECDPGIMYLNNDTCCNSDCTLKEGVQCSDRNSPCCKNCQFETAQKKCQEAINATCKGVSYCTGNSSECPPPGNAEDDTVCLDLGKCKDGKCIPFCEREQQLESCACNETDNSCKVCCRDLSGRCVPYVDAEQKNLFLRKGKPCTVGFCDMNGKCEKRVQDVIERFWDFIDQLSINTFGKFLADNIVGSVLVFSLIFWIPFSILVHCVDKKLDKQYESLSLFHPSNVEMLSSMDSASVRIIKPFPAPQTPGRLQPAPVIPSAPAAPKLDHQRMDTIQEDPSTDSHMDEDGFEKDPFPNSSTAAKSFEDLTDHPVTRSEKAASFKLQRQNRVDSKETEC
ADAM10 counter: counter-screen for ADAM17 exosite inhibitors: inhibitors of human ADAM10. shares compounds with ADAM17 inh. recombinant ADAM10, EDANS/DABCYL FRET peptide cleavage, 3 h. inhibition, % at 6.95 µM. 2,900 compounds, 47% hits. AID 743256;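 active = mean inhibition over the triplicate runs exceeds the activity threshold set in the earlier primary screen, cut at about 20% in these data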;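 note: 0% = DMSO wells and 100% = marimastat wells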
ADAM17 confirm: confirmation of inhibitors of human ADAM17; shares compounds with ADAM17 inh; recombinant ADAM17, EDANS/DABCYL QFRET peptide cleavage; inhibition, % at 6.95 µM; 2,900 compounds, 65% hits; AID 743257;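 active = mean inhibition across replicates above the hit cutoff set in the primary screen, cut at about 8.5% in these data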;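 note: 0% = DMSO wells and 100% = marimastat wells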
* = called active by the depositor. This is a sample that favours compounds with a hit; in the whole collection about 4.3% have one here.

Results for O=C(O)c1ccc(C2NCC(c3ccccc3Cl)c3c2[nH]c2ccccc32)cc1 (configuration not stated) ?
NR3A LBD binder: -0.8; ADAM10 inh: -47.5; FAS-TE inh: 1.0; HGIII-sPLA2 inh: -28.1; ADAM17 inh: -23.7

Results for O=C(COC(=O)c1cc(S(=O)(=O)N2CCOCC2)ccc1Cl)Nc1ccc(Cl)cn1 ?
ADAM10 inh: -17.8; FAS-TE inh: 3.1; HGIII-sPLA2 inh: -4.8; ADAM17 inh: -0.7

Results for COc1ccc(N2CCN(C(=O)CCC(=O)N3CCOc4ccc(Cl)cc43)CC2)cc1 ?
NR3A LBD binder: 3.0; ADAM10 inh: 10.8; FAS-TE inh: 8.2; HGIII-sPLA2 inh: 8.2; ADAM17 inh: 11.3*; ADAM10 counter: 29.0*; ADAM17 confirm: 8.0

How did COc1ccc(C2C(C(=O)Nc3ccc(Cl)c(Cl)c3)CCC(=O)N2c2ccc(OC)cc2)cc1 (configuration not stated) do in these assays?
ADAM10 inh: -4.7; HGIII-sPLA2 inh: 5.8; ADAM17 inh: -3.6

What do the screens show for `CCOC(=O)[C@]12CCCC=C1N(CCCOC)C(=O)[C@@H]2CC(=O)N1CCN(C(=O)c2ccco2)CC1`?
ADAM10 inh: -11.3; HGIII-sPLA2 inh: 8.1; ADAM17 inh: -4.7

Results for COC(=O)C[C@@H]1CC[C@H]2[C@@H](COc3ccc(NC(=O)c4ccc(Cl)cc4)cc3C(=O)N2C)O1 ?
ADAM10 inh: -14.8; HGIII-sPLA2 inh: 16.0; ADAM17 inh: -10.1

What do the screens show for `CCCOc1ccc(CC(=O)NNC(=S)Nc2ccccc2)cc1Br`?
NR3A LBD binder: 18.5*; ADAM10 inh: 13.1; FAS-TE inh: -3.5; HGIII-sPLA2 inh: 1.3; ADAM17 inh: 12.4*; ADAM10 counter: 10.3; ADAM17 confirm: 8.6

What do the screens show for `COC(=O)c1cccc(N2C(=O)C[C@](Sc3ccc(OC)cc3)(C(=O)N3CCOCC3)[C@H]2c2ccc(OC)cc2)c1`?
ADAM10 inh: 17.5; HGIII-sPLA2 inh: -2.2; ADAM17 inh: 13.6*; ADAM10 counter: 16.6; ADAM17 confirm: 8.6

What do the screens show for `CCCCNC(=O)C[C@H]1C[C@@]2(C(=O)OC)C(=C[C@H](C(C)C)O[C@@H]2C2CC2)N(CCc2ccc(OC)c(OC)c2)C1=O`?
ADAM10 inh: -3.5; HGIII-sPLA2 inh: -1.5; ADAM17 inh: -4.3

How did CCN(CC)S(=O)(=O)c1cc(NC(=O)C(C)N2CCc3ccccc32)ccc1C (configuration not stated) do in these assays?
NR3A LBD binder: -4.1; ADAM10 inh: 17.9; FAS-TE inh: 18.4; HGIII-sPLA2 inh: -16.3; ADAM17 inh: 10.1*; ADAM10 counter: 10.5; ADAM17 confirm: 7.1

How did Cc1cccc(/C(N)=N/OC(=O)N2CCOCC2)c1 do in these assays?
NR3A LBD binder: 0.3; ADAM10 inh: 1.8; FAS-TE inh: -3.7; HGIII-sPLA2 inh: 6.2; ADAM17 inh: 12.7*; ADAM10 counter: 14.4; ADAM17 confirm: 12.5*

How did C/C(=N\N=C(/N)SC1CC(=O)N(c2ccc(Cl)cc2)C1=O)c1cccs1 (configuration not stated) do in these assays?
NR3A LBD binder: 18.3*; ADAM10 inh: 15.4; FAS-TE inh: 17.1; HGIII-sPLA2 inh: -41.2; ADAM17 inh: 10.8*; ADAM10 counter: 35.2*; ADAM17 confirm: 17.8*

How did CCN(CC)C(=O)N1CCC(NC(=O)Cc2ccccc2)CC1 do in these assays?
NR3A LBD binder: -2.9; ADAM10 inh: 3.0; FAS-TE inh: -9.0; HGIII-sPLA2 inh: -1.4; ADAM17 inh: 9.4*; ADAM10 counter: -6.1; ADAM17 confirm: 0.9

What do the screens show for `CCOC(=O)[C@]12CCCCC/C=C\1N(CCc1ccc(Cl)cc1)C(=O)[C@H]2CC(=O)NCC12CC3CC(CC(C3)C1)C2`?
ADAM10 inh: -7.6; HGIII-sPLA2 inh: 9.6; ADAM17 inh: -3.9

What do the screens show for `COC(=O)C1=C(C)N(Cc2ccccc2)C(=S)NC1c1ccc(Br)cc1` (configuration not stated)?
ADAM10 inh: 4.9; HGIII-sPLA2 inh: 19.1; ADAM17 inh: 3.2

Results for COC(=O)[C@]12C[C@H](CC(=O)N3CCCCC3)C(=O)N(Cc3ccccc3)C1=C[C@H](C(C)C)O[C@@H]2C1CC1 ?
ADAM10 inh: 1.8; HGIII-sPLA2 inh: 0.9; ADAM17 inh: 6.9

Results for Cc1ccc(NC(=O)COC(=O)c2ccc(OC(F)F)cc2)cc1S(=O)(=O)N1CCCCC1 ?
NR3A LBD binder: 1.1; ADAM10 inh: -12.3; FAS-TE inh: 29.8; HGIII-sPLA2 inh: 11.1; ADAM17 inh: -6.0

How did Cc1ccccc1C(=O)N(C)[C@H]1C[C@H]2c3[nH]c4c(-c5ccc6c(c5)OCO6)cccc4c3CCN2C(=O)[C@H]1[C@H](C)O do in these assays?
ADAM10 inh: -6.9; HGIII-sPLA2 inh: -1.8; ADAM17 inh: -3.9

What do the screens show for `O=C(Nc1cccc(OC(F)(F)F)c1)C1Cc2c(-c3ccc(Cl)cc3)ccnc2O1` (configuration not stated)?
ADAM10 inh: 7.5; FAS-TE inh: 32.1; HGIII-sPLA2 inh: -3.0; ADAM17 inh: 10.1*; ADAM10 counter: 17.2; ADAM17 confirm: 8.5

How did Cc1cc(C)cc(N(CC(=O)NC2CCC(C)CC2)S(=O)(=O)c2ccc(C(C)(C)C)cc2)c1 (configuration not stated) do in these assays?
ADAM10 inh: -7.4; HGIII-sPLA2 inh: 1.7; ADAM17 inh: -1.2

What do the screens show for `CCOC(=O)c1cc(OC(=O)c2ccccc2OC)n(-c2ccccc2)n1`?
NR3A LBD binder: -0.2; ADAM10 inh: 0.2; FAS-TE inh: -6.7; HGIII-sPLA2 inh: 3.7; ADAM17 inh: 11.4*; ADAM10 counter: 10.7; ADAM17 confirm: 11.8*

How did CCN(CC)S(=O)(=O)c1ccc2c(c1)nc(CCC(=O)Nc1ccc3c(c1)OCO3)n2CC do in these assays?
NR3A LBD binder: -3.5; ADAM10 inh: 2.5; FAS-TE inh: -2.0; HGIII-sPLA2 inh: -12.6; ADAM17 inh: 8.9*; ADAM10 counter: -1.1; ADAM17 confirm: 2.6

Results for CC(=O)Nc1ccc(/C=C/COC(C)=O)cc1C ?
ADAM10 inh: -1.5; HGIII-sPLA2 inh: 0.5; ADAM17 inh: -0.3

Results for CCOC(=O)C(C)Sc1nc(C2CC2)cc(C(F)(F)F)c1C#N (configuration not stated) ?
NR3A LBD binder: 1.4; ADAM10 inh: -12.9; FAS-TE inh: 32.7; HGIII-sPLA2 inh: 1.4; ADAM17 inh: -5.3

Results for Cc1ccc(CNC(=O)C(=O)NCCC2CCCCN2S(=O)(=O)c2ccc(C)cc2)cc1 (configuration not stated) ?
NR3A LBD binder: -0.6; ADAM10 inh: 19.0; FAS-TE inh: 24.8; HGIII-sPLA2 inh: -23.5; ADAM17 inh: 13.1*; ADAM10 counter: 5.6; ADAM17 confirm: 1.5

How did CC1(c2nnnn2-c2ccc3ccccc3c2)CSCC(=O)N1C1CC1 (configuration not stated) do in these assays?
ADAM10 inh: -0.9; HGIII-sPLA2 inh: -0.6; ADAM17 inh: -2.0

How did CCCCCCn1c(=O)n2n(c1=O)[C@@H]1CN(S(=O)(=O)c3ccc(C)cc3)C[C@]1(O)[C@@H](OC(=O)NCc1ccc(OC)c(OC)c1)C2 do in these assays?
ADAM10 inh: 16.9; FAS-TE inh: 8.0; HGIII-sPLA2 inh: -37.2; ADAM17 inh: 9.8*; ADAM10 counter: 23.1*; ADAM17 confirm: 13.9*
